Values joined by “and” are separate entries in the source; they are usually repeats but may differ in a detail not shown here. Identical values can stand only once. In all, about 5,500 compounds went through this assay and about 2,000 (36%) were called active. Inconclusive results (about 18%) are left out. Rule as the data show it: active = normalized growth mostly below about 0.91 (no sharp cut-off); inconclusive = no clear call, values can overlap the other calls; inactive = mostly above about 0.92. Some of the results follow.
Assay: chemical genetic growth profiling, strain panel (AID 1159580);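 also: tested at 20 µM; growth read once vehicle control cultures reached saturation at 30 °C; 1 = growth at the plate median or of vehicle wells; lower values mean less growth of the strain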
Conditions: growth OD

Measured: normalized growth

C=C1C(N)CC2CC1C2(C)C (stereo not given)
inactive: S. cerevisiae deletion strains, locus YAL021C, strain ccr4, hits give low values 1.01 | S. cerevisiae deletion strains, locus YAL026C, strain drs2, hits give low values 1.01 | S. cerevisiae deletion strains, locus YAL030W, strain snc1, hits give low values 1.01 | S. cerevisiae deletion strains, locus YBL061C, strain skt5, hits give low values 1 | S. cerevisiae deletion strains, locus YBR009C, strain hhf1, hits give low values 1.01 | S. cerevisiae deletion strains, locus YBR021W, strain FUR4, hits give low values 1 | S. cerevisiae deletion strains, locus YBR023C, strain chs3, hits give low values 0.985 | S. cerevisiae deletion strains, locus YBR171W, strain sec66, hits give low values 0.99 | S. cerevisiae deletion strains, locus YBR229C, strain ROT2, hits give low values 1.01 | S. cerevisiae deletion strains, locus YBR231C, strain swc5, hits give low values 0.999 | S. cerevisiae deletion strains, locus YBR279W, strain paf1, hits give low values 0.997 | S. cerevisiae deletion strains, locus YCL011C, strain gbp2, hits give low values 0.983 | S. cerevisiae deletion strains, locus YCL016C, strain dcc1, hits give low values 1.01 | S. cerevisiae deletion strains, locus YCL029C, strain bik1, hits give low values 1.02 | S. cerevisiae deletion strains, locus YCL069W, strain vba3, hits give low values 0.996 | S. cerevisiae deletion strains, locus YCR088W, strain abp1, hits give low values 0.989 | S. cerevisiae deletion strains, locus YDL005C, strain med2, hits give low values 0.991 | S. cerevisiae deletion strains, locus YDL035C, strain GPR1, hits give low values 0.994 | S. cerevisiae deletion strains, locus YDL040C, strain nat1, hits give low values 0.994 | S. cerevisiae deletion strains, locus YDL074C, strain BRE1, hits give low values 1.02 | S. cerevisiae deletion strains, locus YDL101C, strain DUN1, hits give low values 1.03 | S. cerevisiae deletion strains, locus YDL134C, strain PPH21, hits give low values 1.03 | S. cerevisiae deletion strains, locus YDL185W, strain tfp1, hits give low values 1.01 | S. cerevisiae deletion strains, locus YDL192W, strain arf1, hits give low values 0.996 | S. cerevisiae deletion strains, locus YDR001C, strain nth1, hits give low values 1 | S. cerevisiae deletion strains, locus YDR069C, strain doa4, hits give low values 0.98 | S. cerevisiae deletion strains, locus YDR101C, strain arx1, hits give low values 0.979 | S. cerevisiae deletion strains, locus YDR137W, strain rgp1, hits give low values 1 | S. cerevisiae deletion strains, locus YDR150W, strain NUM1, hits give low values 0.998 | S. cerevisiae deletion strains, locus YDR159W, strain sac3, hits give low values 0.975 | S. cerevisiae deletion strains, locus YDR162C, strain NBP2, hits give low values 1.01 | S. cerevisiae deletion strains, locus YDR195W, strain ref2 0.977 | S. cerevisiae deletion strains, locus YDR297W, strain sur2, hits give low values 1 | S. cerevisiae deletion strains, locus YDR318W, strain mcm21, hits give low values 1 | S. cerevisiae deletion strains, locus YDR334W, strain swr1, hits give low values 0.99 | S. cerevisiae deletion strains, locus YDR335W, strain msn5, hits give low values 0.995 | S. cerevisiae deletion strains, locus YDR388W, hits give low values 1 | S. cerevisiae deletion strains, locus YDR392W, strain spt3, hits give low values 1.01 | S. cerevisiae deletion strains, locus YDR502C, strain sam2, hits give low values 1.04 | S. cerevisiae deletion strains, locus YEL003W, strain gim4, hits give low values 0.998 | S. cerevisiae deletion strains, locus YEL037C, strain rad23, hits give low values 0.99 | S. cerevisiae deletion strains, locus YEL061C, strain CIN8 (second series), hits give low values 1.01 | S. cerevisiae deletion strains, locus YER015W, strain faa2, hits give low values 0.99 | S. cerevisiae deletion strains, locus YER016W, strain bim1, hits give low values 0.994 | S. cerevisiae deletion strains, locus YER110C, hits give low values 1.02 | S. cerevisiae deletion strains, locus YER111C, strain swi4, hits give low values 0.989 | S. cerevisiae deletion strains, locus YER155C, strain BEM2 (second series), hits give low values 1 | S. cerevisiae deletion strains, locus YER155C, strain BEM2, hits give low values 1 | S. cerevisiae deletion strains, locus YER167W, strain BCK2, hits give low values 1 | S. cerevisiae deletion strains, locus YFR010W, strain ubp6, hits give low values 1.01 | S. cerevisiae deletion strains, locus YGL078C, strain dbp3, hits give low values 1.04 | S. cerevisiae deletion strains, locus YGL086W, strain mad1, hits give low values 1 | S. cerevisiae deletion strains, locus YGL167C, strain pmr1, hits give low values 0.99 | S. cerevisiae deletion strains, locus YGL173C, strain kem1, hits give low values 0.998 | S. cerevisiae deletion strains, locus YGL227W, strain vid30, hits give low values 1 | S. cerevisiae deletion strains, locus YGL240W, strain doc1, hits give low values 0.994 | S. cerevisiae deletion strains, locus YGL248W, strain PDE1, hits give low values 1.04 | S. cerevisiae deletion strains, locus YGL253W, strain hxk2, hits give low values 1 | S. cerevisiae deletion strains, locus YGR078C, strain PAC10, hits give low values 1.04 | S. cerevisiae deletion strains, locus YGR135W, strain pre9, hits give low values 1.06 | S. cerevisiae deletion strains, locus YGR252W, strain gcn5, hits give low values 1.09 | S. cerevisiae deletion strains, locus YHR013C, strain ard1, hits give low values 1 | S. cerevisiae deletion strains, locus YHR027C, strain rpn1, hits give low values 0.996 | S. cerevisiae deletion strains, locus YHR030C, strain SLT2, hits give low values 0.996 | S. cerevisiae deletion strains, locus YHR079C, strain IRE1 (second series), hits give low values 1.01 | S. cerevisiae deletion strains, locus YHR079C, strain IRE1, hits give low values 0.994 | S. cerevisiae deletion strains, locus YHR094C, strain hxt1, hits give low values 1.02 | S. cerevisiae deletion strains, locus YHR129C, strain ARP1, hits give low values 1.01 | S. cerevisiae deletion strains, locus YHR142W, strain chs7, hits give low values 1.01 | S. cerevisiae deletion strains, locus YHR200W, strain rpn10, hits give low values 1.03 | S. cerevisiae deletion strains, locus YIL066C, strain RNR3, hits give low values 1.01 | S. cerevisiae deletion strains, locus YIL073C, strain SPO22, hits give low values 1.06 | S. cerevisiae deletion strains, locus YIL125W, strain kgd1, hits give low values 1.01 | S. cerevisiae deletion strains, locus YIR030C, strain dcg1, hits give low values 0.996 | S. cerevisiae deletion strains, locus YJL092W, strain hpr5, hits give low values 0.995 | S. cerevisiae deletion strains, locus YJL095W, strain BCK1 (second series), hits give low values 1.02 | S. cerevisiae deletion strains, locus YJL095W, strain BCK1, hits give low values 1.05 and 0.98 | S. cerevisiae deletion strains, locus YJL115W, strain asf1, hits give low values 0.99 | S. cerevisiae deletion strains, locus YJL129C, strain trk1, hits give low values 1.01 | S. cerevisiae deletion strains, locus YJL134W, strain LCB3, hits give low values 1 | S. cerevisiae deletion strains, locus YJL154C, strain vps35, hits give low values 0.998 | S. cerevisiae deletion strains, locus YJL164C, strain tpk1, hits give low values 0.997 | S. cerevisiae deletion strains, locus YJL166W, strain qcr8, hits give low values 0.997 | S. cerevisiae deletion strains, locus YJL168C, strain set2, hits give low values 1.01 | S. cerevisiae deletion strains, locus YJL187C, strain SWE1 (second series), hits give low values 1.05 | S. cerevisiae deletion strains, locus YJL187C, strain SWE1, hits give low values 0.997 | S. cerevisiae deletion strains, locus YJR066W, strain TOR1, hits give low values 0.953 | S. cerevisiae deletion strains, locus YKL009W, strain mrt4, hits give low values 0.998 | S. cerevisiae deletion strains, locus YKL068W, hits give low values 1.01 | S. cerevisiae deletion strains, locus YKL085W, strain MDH1 (second series), hits give low values 1.01 | S. cerevisiae deletion strains, locus YKL085W, strain MDH1, hits give low values 1.01 | S. cerevisiae deletion strains, locus YKL160W, strain elf1, hits give low values 0.998 | S. cerevisiae deletion strains, locus YKL190W, strain CNB1, hits give low values 1.01 | S. cerevisiae deletion strains, locus YKR001C, strain vps1, hits give low values 1.01 | S. cerevisiae deletion strains, locus YKR026C, strain gcn3, hits give low values 0.999 | S. cerevisiae deletion strains, locus YKR091W, strain srl3, hits give low values 0.996 | S. cerevisiae deletion strains, locus YLL001W, strain dnm1, hits give low values 1 | S. cerevisiae deletion strains, locus YLL026W, hits give low values 0.983 | S. cerevisiae deletion strains, locus YLL041C, strain sdh2, hits give low values 1.02 | S. cerevisiae deletion strains, locus YLR027C, strain aat2, hits give low values 0.985 | S. cerevisiae deletion strains, locus YLR039C, strain RIC1, hits give low values 1.06 | S. cerevisiae deletion strains, locus YLR058C, strain SHM2, hits give low values 1.02 | S. cerevisiae deletion strains, locus YLR102C, strain apc9, hits give low values 1 | S. cerevisiae deletion strains, locus YLR113W, strain HOG1, hits give low values 0.975 | S. cerevisiae deletion strains, locus YLR221C, strain rsa3, hits give low values 1 | S. cerevisiae deletion strains, locus YLR258W, strain gsy2, hits give low values 0.993 | S. cerevisiae deletion strains, locus YLR262C, strain YPT6 (second series), hits give low values 1.02 | S. cerevisiae deletion strains, locus YLR268W, strain sec22, hits give low values 0.992 | S. cerevisiae deletion strains, locus YLR320W, strain mms22, hits give low values 1 | S. cerevisiae deletion strains, locus YLR342W, strain FKS1, hits give low values 0.994 | S. cerevisiae deletion strains, locus YLR357W, strain rsc2, hits give low values 0.968 | S. cerevisiae deletion strains, locus YLR370C, strain arc18, hits give low values 0.986 | S. cerevisiae deletion strains, locus YLR371W, strain rom2, hits give low values 1 | S. cerevisiae deletion strains, locus YLR384C, strain iki3, hits give low values 0.999 | S. cerevisiae deletion strains, locus YLR418C, strain cdc73, hits give low values 1.05 | S. cerevisiae deletion strains, locus YML016C, strain PPZ1, hits give low values 1.01 | S. cerevisiae deletion strains, locus YML032C, strain rad52, hits give low values 1 | S. cerevisiae deletion strains, locus YML120C, strain ndi1, hits give low values 1.01 | S. cerevisiae deletion strains, locus YML124C, strain tub3, hits give low values 0.999 | S. cerevisiae deletion strains, locus YMR058W, strain fet3, hits give low values 1 | S. cerevisiae deletion strains, locus YMR078C, strain ctf18, hits give low values 1.01 | S. cerevisiae deletion strains, locus YMR125W, strain sto1, hits give low values 0.982 | S. cerevisiae deletion strains, locus YMR129W, hits give low values 1.02 | S. cerevisiae deletion strains, locus YMR205C, strain PFK2, hits give low values 0.997 | S. cerevisiae deletion strains, locus YMR223W, strain ubp8, hits give low values 1.02 | S. cerevisiae deletion strains, locus YMR231W, strain pep5, hits give low values 0.995 | S. cerevisiae deletion strains, locus YMR263W, strain SAP30, hits give low values 1.02 | S. cerevisiae deletion strains, locus YMR307W, strain GAS1, hits give low values 0.976 | S. cerevisiae deletion strains, locus YNL067W, strain RPL9B, hits give low values 1.03 | S. cerevisiae deletion strains, locus YNL071W, strain lat1, hits give low values 0.999 | S. cerevisiae deletion strains, locus YNL153C, strain GIM3, hits give low values 1.04 | S. cerevisiae deletion strains, locus YNL183C, strain NPR1, hits give low values 0.957 | S. cerevisiae deletion strains, locus YNL209W, strain ssb2, hits give low values 0.978 | S. cerevisiae deletion strains, locus YNL233W, strain BNI4, hits give low values 1.04 | S. cerevisiae deletion strains, locus YNL248C, strain rpa49, hits give low values 1.02 | S. cerevisiae deletion strains, locus YNL250W, strain rad50, hits give low values 1.03 | S. cerevisiae deletion strains, locus YNL271C, strain bni1, hits give low values 1.01 | S. cerevisiae deletion strains, locus YNL298W, strain CLA4, hits give low values 1.01 | S. cerevisiae deletion strains, locus YNL307C, strain MCK1, hits give low values 1.02 | S. cerevisiae deletion strains, locus YNL322C, strain KRE1 (second series), hits give low values 0.983 | S. cerevisiae deletion strains, locus YNR049C, strain mso1, hits give low values 0.992 | S. cerevisiae deletion strains, locus YNR052C, strain pop2, hits give low values 1.03 | S. cerevisiae deletion strains, locus YOL012C, strain htz1 1.56 | S. cerevisiae deletion strains, locus YOL147C, strain pex11, hits give low values 1.01 | S. cerevisiae deletion strains, locus YOR001W, strain rrp6, hits give low values 1.01 | S. cerevisiae deletion strains, locus YOR061W, strain CKA2, hits give low values 1.01 | S. cerevisiae deletion strains, locus YOR069W, strain VPS5, hits give low values 1.01 | S. cerevisiae deletion strains, locus YOR070C, strain gyp1, hits give low values 0.98 | S. cerevisiae deletion strains, locus YOR080W, strain dia2, hits give low values 0.998 | S. cerevisiae deletion strains, locus YOR083W, strain WHI5, hits give low values 0.994 | S. cerevisiae deletion strains, locus YOR106W, strain vam3, hits give low values 1.01 | S. cerevisiae deletion strains, locus YOR136W, strain idh2, hits give low values 1.01 | S. cerevisiae deletion strains, locus YOR144C, strain elg1, hits give low values 1 | S. cerevisiae deletion strains, locus YOR184W, strain ser1, hits give low values 0.995 | S. cerevisiae deletion strains, locus YOR231W, strain MKK1, hits give low values 0.969 | S. cerevisiae deletion strains, locus YOR265W, strain rbl2, hits give low values 0.981 | S. cerevisiae deletion strains, locus YOR270C, strain vph1, hits give low values 1.03 | S. cerevisiae deletion strains, locus YOR290C, strain snf2, hits give low values 0.994 | S. cerevisiae deletion strains, locus YOR316C, strain cot1, hits give low values 1.02 | S. cerevisiae deletion strains, locus YPL051W, strain arl3, hits give low values 0.972 | S. cerevisiae deletion strains, locus YPL078C, strain atp4, hits give low values 1 | S. cerevisiae deletion strains, locus YPL106C, strain sse1, hits give low values 0.963 | S. cerevisiae deletion strains, locus YPL240C, strain hsp82, hits give low values 0.996 | S. cerevisiae deletion strains, locus YPL256C, strain CLN2, hits give low values 1.01 | S. cerevisiae deletion strains, locus YPR119W, strain clb2, hits give low values 1 | S. cerevisiae deletion strains, locus YPR141C, strain kar3, hits give low values 0.993 | S. cerevisiae deletion strains, locus YPR163C, strain tif3, hits give low values 1.01 | S. cerevisiae deletion strains, locus YPR167C, strain met16, hits give low values 1.01 | S. cerevisiae deletion strains, strain wtn01, hits give low values 0.986 | S. cerevisiae strains, strain wild type, hits give low values 1.02

Source: PubChem BioAssay AID1159580 (chemical genetic matrix, 2015)
